Measurements from PubChem BioAssay AID1035470 (Broad Institute, 2014).
The whole screen tested about 1,800 compounds, of which fewer than 10 were called active. Inconclusive results (about 16%) are left out.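 Rule for the calls: active = compound lowering the normal-ribosome reporter at least twice as much as the humanized-ribosome reporter, growth loss under a set limit; inconclusive = no clear call, values can overlap the other calls; inactive = the rest.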 A selection follows. Results with a measured potency or affinity are listed apart.

Assay: growth inhibition of wild-type GFP E. coli versus G2058-humanized strain, dose response, G2058 mutant RFP vs wild-type GFP, cherry-pick, two tests (AID 1035470)
Conditions: E. coli WT-GFP vs G2058-humanized RFP, fluorescence, 24 h; series mostly up to 50 µM

outcome, inactive:
COC(=O)c1ccsc1NC(=O)c1cccc(OC)c1, O=[N+]([O-])c1ccc(O)c(CSc2nnnn2-c2ccccc2)c1, COCC(C)NC(=O)c1nn(Cc2ccccc2)c(=O)c2ccccc12 (stereo not given), Cc1ccc(NC(=O)C[n+]2cc(-c3ccccc3)n3c2CCC3)c(C)c1, COc1cc(OC)c(NS(=O)(=O)c2cccc(C(=O)OCC(=O)NCC3CCCO3)c2)cc1Cl (stereo not given), Cc1ccc(Nc2nc(C(=O)NCC3CCCO3)cs2)cc1 (stereo not given), CCOC(=O)c1cccc(OS(=O)(=O)Cc2ccccc2)c1, Cc1ccc(S(=O)(=O)NCc2c(-c3ccccc3)noc2C)cc1, Cc1ccc(NC(=O)COC(=O)CCNS(=O)(=O)c2c(Cl)cccc2Cl)cc1, CC1CCN(C(=O)COC(=O)c2ccccc2NC(=O)c2ccco2)CC1, CCc1cccc(NC(=O)c2ccc3c(=O)n4c(nc3c2)CCCCC4)c1, Cc1cc(C)cc(NC(=O)COC(=O)CC2CCCC2)c1, CCn1c(COc2cccc(OC)c2)nnc1SCC(=O)Nc1cc(OC)ccc1OC, COc1ccc(S(=O)(=O)N2CCOc3ccccc32)cc1, COc1ccc(-n2nc3cc(N)c(Br)cc3n2)cc1, COC(=O)[C@]1(Sc2ccc(C)cc2)CC(=O)N[C@@H]1c1ccccc1, O=C(CSc1nc2ccccc2n1S(=O)(=O)c1cccc([N+](=O)[O-])c1)NCCc1ccccc1, S=c1[nH]nc(-c2ccc3ccccc3n2)n1-c1ccc2c(c1)OCCO2, Cc1ccnc(NS(=O)(=O)c2ccc(NC(=O)c3ccc4c(c3)OCCO4)cc2)n1, COc1ccc(OC)c(-c2nn(-c3ccccc3)cc2C(=O)N2CCc3ccccc3C2)c1, COC(=O)c1sccc1NC(=O)CNC(=O)c1ccccc1, Cc1c(Cc2ccccc2)sc(NC(=O)Cc2ccccc2)c1C(N)=O, O=C(Cc1c(F)cccc1Cl)N(Cc1ccccc1)c1ccccn1, Cc1ccoc1C(=O)Nc1ccc2ccccc2c1, Cc1cc(CNC(=O)c2cc(-c3ccccc3)nc3ccccc23)nn1C, Cc1cccc(-c2nsc(SCC(=O)NCC3CCCO3)n2)c1 (stereo not given), Cc1ccc2nc(N(CCN(C)C)C(=O)C3CCN(S(=O)(=O)c4cccs4)CC3)sc2c1, COc1ccc(-c2csc(NC(=O)c3ccoc3C)n2)cc1, CCC1CCCCN1C(=O)CSc1nnc(-c2cccc(Cl)c2)o1 (stereo not given), CCc1nc2ccccc2c(C(=O)OCC(=O)NC(=O)c2cccn2C)c1C
